The supplement of paper PMC11732987, “Enantioselective OTUD7B fragment discovery through chemoproteomics screening and high-throughput optimisation” (Communications Chemistry, 2025)

Columns and labels:
Experiment in all cases: log2 ratio of Biotin-Ahx-Ub-VS probe labelling (fragment/DMSO); higher = less target engagement (more negative = stronger competition), active = hit call of the paper (q ≤ 0.05, log2 ratio ≤ -1)
Conditions in all cases: compound concentration: 200 uM; treatment time: 3 h
[1] = target: T1, OTUD6B (UniProt Q8N6M0)
T1 sequence (whole entry): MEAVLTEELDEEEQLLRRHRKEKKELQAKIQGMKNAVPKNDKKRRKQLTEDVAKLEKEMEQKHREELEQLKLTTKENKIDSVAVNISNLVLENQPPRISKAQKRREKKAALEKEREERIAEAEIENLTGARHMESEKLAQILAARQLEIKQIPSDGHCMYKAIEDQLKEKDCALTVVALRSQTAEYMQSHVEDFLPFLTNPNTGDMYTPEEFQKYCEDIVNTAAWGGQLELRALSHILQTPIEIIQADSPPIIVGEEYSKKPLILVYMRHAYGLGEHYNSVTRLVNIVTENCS
Outline: (§1)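 Each value is an average log2 ratio of fragment to vehicle, tested by unpaired t-test. The underlying Spectronaut label-free quantities were global-median-normalised, and only proteins with ≥2 unique peptides were included. Triplicate HEK293T lysate samples (495 µg) were exposed to fragment at 200 µM or vehicle for 3 h, then to Biotin-Ahx-Ub-VS at 0.5 µM final for 1 h, before NeutrAvidin enrichment of labelled DUBs, LysC and trypsin digestion, and diaPASEF LC-MS/MS.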

[2] = target: T2, OTUD7B (UniProt Q6GQQ9)
T2 sequence (whole entry): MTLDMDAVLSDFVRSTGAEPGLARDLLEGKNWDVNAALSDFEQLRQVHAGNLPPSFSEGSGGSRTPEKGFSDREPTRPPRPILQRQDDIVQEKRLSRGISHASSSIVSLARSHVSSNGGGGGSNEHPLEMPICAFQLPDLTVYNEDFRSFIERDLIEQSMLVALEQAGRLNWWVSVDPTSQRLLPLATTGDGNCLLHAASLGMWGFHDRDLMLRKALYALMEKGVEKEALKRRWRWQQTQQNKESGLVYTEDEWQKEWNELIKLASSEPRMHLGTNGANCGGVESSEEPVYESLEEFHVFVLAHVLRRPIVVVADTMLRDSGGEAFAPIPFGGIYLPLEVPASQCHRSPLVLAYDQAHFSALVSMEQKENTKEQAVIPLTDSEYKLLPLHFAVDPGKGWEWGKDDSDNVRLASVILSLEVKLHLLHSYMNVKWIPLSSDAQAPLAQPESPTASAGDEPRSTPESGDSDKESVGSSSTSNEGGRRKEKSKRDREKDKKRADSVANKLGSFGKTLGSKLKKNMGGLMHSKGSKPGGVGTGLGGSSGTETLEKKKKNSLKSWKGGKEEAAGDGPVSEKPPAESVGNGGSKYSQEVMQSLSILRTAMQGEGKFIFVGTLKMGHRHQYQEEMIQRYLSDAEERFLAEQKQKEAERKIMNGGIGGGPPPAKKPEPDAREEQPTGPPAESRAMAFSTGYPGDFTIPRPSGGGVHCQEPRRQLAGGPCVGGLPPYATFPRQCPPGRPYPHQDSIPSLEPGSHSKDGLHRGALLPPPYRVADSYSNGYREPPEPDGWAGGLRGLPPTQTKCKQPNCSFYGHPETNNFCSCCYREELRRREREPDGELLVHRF
Outline: as §1

[3] = target: PRPF8 (UniProt Q6P2Q9)
Outline: as §1

[4] = target: T3, PSMD7 (UniProt P51665)
T3 sequence (whole entry): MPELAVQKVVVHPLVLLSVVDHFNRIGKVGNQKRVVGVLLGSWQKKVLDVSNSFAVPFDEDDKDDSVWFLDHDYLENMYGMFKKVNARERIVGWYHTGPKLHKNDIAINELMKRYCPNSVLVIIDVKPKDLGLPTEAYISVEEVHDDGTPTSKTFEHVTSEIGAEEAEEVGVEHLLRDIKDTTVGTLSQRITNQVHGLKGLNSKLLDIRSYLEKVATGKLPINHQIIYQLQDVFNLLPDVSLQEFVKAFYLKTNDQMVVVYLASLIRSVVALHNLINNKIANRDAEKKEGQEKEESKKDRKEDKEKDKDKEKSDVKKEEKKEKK
Outline: as §1

[5] = target: UCHL1 (UniProt P09936)
Outline: as §1

[6] = target: T4, UCHL3 (UniProt P15374)
T4 sequence (whole entry): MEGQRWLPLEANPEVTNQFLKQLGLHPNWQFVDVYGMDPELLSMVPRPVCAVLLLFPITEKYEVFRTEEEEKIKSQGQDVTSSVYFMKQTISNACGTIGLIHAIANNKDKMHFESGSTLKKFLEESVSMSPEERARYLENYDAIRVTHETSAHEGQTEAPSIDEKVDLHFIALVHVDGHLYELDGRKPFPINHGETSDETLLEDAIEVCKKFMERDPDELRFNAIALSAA
Outline: as §1

[7] = target: T5, UCHL5 (UniProt Q9Y5K5)
T5 sequence (whole entry): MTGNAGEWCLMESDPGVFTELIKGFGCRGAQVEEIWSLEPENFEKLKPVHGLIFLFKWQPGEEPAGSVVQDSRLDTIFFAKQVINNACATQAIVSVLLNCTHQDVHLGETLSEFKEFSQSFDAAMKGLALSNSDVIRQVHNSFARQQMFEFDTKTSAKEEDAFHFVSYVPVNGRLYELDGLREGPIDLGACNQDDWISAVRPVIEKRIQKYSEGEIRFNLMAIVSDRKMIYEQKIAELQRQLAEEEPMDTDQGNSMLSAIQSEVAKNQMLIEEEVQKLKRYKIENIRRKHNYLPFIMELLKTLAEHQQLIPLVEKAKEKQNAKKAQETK
Outline: as §1

[8] = target: USP10 (UniProt Q14694)
Outline: as §1

[9] = target: T6, USP15 (UniProt Q9Y4E8)
T6 sequence (whole entry): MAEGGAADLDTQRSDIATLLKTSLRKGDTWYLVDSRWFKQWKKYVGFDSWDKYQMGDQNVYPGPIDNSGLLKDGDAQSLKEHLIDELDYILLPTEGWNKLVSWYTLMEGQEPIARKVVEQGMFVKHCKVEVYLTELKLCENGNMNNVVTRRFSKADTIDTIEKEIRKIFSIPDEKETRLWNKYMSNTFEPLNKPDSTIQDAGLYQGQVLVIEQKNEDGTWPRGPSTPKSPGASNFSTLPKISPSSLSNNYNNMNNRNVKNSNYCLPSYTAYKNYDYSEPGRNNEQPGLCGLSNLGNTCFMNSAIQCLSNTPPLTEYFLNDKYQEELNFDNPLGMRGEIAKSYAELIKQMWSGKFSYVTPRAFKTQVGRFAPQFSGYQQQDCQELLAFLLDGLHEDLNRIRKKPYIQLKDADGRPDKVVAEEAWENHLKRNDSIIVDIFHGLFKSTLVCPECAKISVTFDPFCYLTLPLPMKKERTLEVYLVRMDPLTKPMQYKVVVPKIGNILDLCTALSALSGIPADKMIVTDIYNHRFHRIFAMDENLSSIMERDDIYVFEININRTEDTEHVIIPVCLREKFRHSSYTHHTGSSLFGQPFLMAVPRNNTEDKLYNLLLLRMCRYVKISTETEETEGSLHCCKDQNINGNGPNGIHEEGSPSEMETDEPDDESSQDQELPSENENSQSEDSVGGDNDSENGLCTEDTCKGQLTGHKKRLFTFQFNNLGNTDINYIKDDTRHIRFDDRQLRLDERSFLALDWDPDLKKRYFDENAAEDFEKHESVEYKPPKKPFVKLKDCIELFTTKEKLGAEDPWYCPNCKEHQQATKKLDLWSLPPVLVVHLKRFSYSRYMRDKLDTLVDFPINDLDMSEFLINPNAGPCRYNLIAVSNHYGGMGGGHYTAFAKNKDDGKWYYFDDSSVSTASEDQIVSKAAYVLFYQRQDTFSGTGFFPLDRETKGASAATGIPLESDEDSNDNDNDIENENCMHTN
Outline: as §1

[10] = target: USP16 (UniProt Q9Y5T5)
Outline: as §1

Measured: log2 ratio of Biotin-Ahx-Ub-VS probe labelling

Sequence of UCHL1 (P09936 whole entry, looked up): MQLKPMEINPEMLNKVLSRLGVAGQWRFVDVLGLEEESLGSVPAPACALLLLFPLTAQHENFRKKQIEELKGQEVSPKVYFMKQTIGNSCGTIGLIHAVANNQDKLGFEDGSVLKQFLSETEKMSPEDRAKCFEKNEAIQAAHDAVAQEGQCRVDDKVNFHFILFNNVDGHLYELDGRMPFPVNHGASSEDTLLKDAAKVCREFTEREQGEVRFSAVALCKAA
Sequence of USP10 (Q14694 whole entry): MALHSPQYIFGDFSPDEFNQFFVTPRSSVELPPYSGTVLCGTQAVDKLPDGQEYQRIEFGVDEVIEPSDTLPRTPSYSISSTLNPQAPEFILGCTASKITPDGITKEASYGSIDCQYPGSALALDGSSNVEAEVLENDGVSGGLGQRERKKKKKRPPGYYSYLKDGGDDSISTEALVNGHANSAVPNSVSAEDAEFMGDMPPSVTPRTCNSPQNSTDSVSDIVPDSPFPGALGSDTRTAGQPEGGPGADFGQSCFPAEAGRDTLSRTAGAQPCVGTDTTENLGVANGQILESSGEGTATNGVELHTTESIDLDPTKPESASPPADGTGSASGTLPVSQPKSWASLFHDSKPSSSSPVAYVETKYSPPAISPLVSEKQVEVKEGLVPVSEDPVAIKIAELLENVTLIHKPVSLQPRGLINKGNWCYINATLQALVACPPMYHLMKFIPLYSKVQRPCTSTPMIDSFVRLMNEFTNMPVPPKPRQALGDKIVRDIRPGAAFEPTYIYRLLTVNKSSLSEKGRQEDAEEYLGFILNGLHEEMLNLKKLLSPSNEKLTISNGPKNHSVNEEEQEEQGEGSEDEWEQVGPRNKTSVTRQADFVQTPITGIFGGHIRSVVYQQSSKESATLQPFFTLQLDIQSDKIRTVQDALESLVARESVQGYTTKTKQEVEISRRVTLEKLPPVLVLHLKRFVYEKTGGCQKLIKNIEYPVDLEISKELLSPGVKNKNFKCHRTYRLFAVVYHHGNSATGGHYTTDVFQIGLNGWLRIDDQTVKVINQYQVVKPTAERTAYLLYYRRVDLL
Sequence of USP16 (Q9Y5T5 whole entry, looked up): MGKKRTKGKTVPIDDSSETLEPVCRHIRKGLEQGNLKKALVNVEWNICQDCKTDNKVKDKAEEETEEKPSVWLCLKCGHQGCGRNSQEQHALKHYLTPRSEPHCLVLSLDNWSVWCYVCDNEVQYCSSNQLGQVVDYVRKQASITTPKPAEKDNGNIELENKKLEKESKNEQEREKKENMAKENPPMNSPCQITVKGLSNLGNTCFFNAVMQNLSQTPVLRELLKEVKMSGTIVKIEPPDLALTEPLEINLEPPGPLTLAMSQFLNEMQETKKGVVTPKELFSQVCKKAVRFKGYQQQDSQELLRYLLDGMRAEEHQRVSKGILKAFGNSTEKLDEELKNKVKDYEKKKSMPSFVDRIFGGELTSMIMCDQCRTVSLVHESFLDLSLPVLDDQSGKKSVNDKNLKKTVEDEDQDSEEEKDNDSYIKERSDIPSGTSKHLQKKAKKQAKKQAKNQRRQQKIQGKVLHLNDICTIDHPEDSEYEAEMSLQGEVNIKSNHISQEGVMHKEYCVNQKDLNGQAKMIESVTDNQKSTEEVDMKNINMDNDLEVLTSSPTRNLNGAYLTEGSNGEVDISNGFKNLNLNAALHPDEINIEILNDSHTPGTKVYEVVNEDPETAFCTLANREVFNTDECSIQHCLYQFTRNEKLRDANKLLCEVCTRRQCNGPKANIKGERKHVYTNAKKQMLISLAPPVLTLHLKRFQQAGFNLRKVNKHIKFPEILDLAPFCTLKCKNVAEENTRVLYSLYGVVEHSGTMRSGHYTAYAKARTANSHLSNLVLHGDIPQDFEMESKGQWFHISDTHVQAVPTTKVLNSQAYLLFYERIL

CCC(NC(=O)CCl)c1ccc(Cl)cc1 (stereo not given)
active: [2] -1.12 | [5] -1.12
inactive: [1] 0.0691 | [3] 0.164 | [4] -0.0211 | [6] 0.495 | [7] -0.175 | [8] -0.0683 | [9] -0.0837 | [10] -0.0971
